The source of these data is PubChem BioAssay (NCATS).

Common to all, as to assay: Primary qHTS to identify gynecologic anti-cancer compounds using libraries of approved drugs and bioactive compounds (AID 1345084); also: nearly all actives have a fitted effect of over 55% in size
What all share (conditions): Gynecologic cancer cell panel viability, ATPlite luminescence, 48 h; series mostly up to 57.5 µM
For orientation: In qHTS, concentration-response curves come from the screen itself.

The test system of one experiment is OV90. The gist of the method:
(§1)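 Five-concentration response, 48 h; readout is ATP-driven luciferase luminescence.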

The next experiment has as its system PA-1. Summed up:
as §1

In the next experiment the test system is SKOV3. Summed up: as §1
The next experiment has as its system Tov-21-G. The gist of the method:
as §1

The test system of another experiment is Tov112D. Summed up:
as §1

The structures appear in SMILES notation. Inconclusive results are not listed. Calls of active or inactive are those of the source. Calls follow the shape of the dose curve; as a rule, active = well fitted cell-killing curve with a large enough effect; inconclusive = small, poorly fitted or top-dose-only effect, or effect the other way; inactive = flat fitted curve, though single readings scatter.
Potency is read from the fitted curve at half-maximal effect.

In the case of `CCCNCCc1ccc(NS(=O)(=O)c2ccc(OC(F)(F)F)cc2)cc1`, the Potency entry in the experiment on OV90, in the experiment on PA-1, with SKOV3, in the experiment with Tov-21-G and in the experiment with Tov112D was “inactive” throughout.

For `CCCCc1ccc(NS(=O)(=O)c2ccc(F)cc2)cc1`, the Potency entry with OV90, in the experiment with PA-1, in the experiment on SKOV3, with Tov-21-G and with Tov112D was “inactive” in each case.

`CCc1c(Cl)c(O)c(Cl)c(O)c1C(=O)O[C@H]1[C@H](O)[C@H](OC)[C@H](OC/C2=C\C=C\C[C@H](O)/C(C)=C\[C@H](CC)[C@@H](O[C@@H]3OC(C)(C)[C@@H](OC(=O)C(C)C)[C@H](O)[C@@H]3O)/C(C)=C/C(C)=C/C[C@@H]([C@@H](C)O)OC2=O)O[C@@H]1C`: the Potency entry in the experiment on OV90, in the experiment with PA-1, with SKOV3, in the experiment on Tov-21-G and in the experiment with Tov112D was “inactive” throughout.

`CCNC1(C(N)=O)CCN(c2ncnc3c2nc(-c2ccccc2Cl)n3-c2ccc(Cl)cc2)CC1`: the Potency entry in the experiment on OV90, with PA-1, in the experiment with SKOV3, with Tov-21-G and in the experiment with Tov112D was “inactive” each time.

As for `O=C([C@@H](Cc1cccc(C(F)(F)F)c1)NS(=O)(=O)c1cc(F)c2c(c1)CCNC2)N1CCCC1`, the Potency result in the experiment with OV90, in the experiment on PA-1, in the experiment on SKOV3, in the experiment with Tov-21-G and in the experiment with Tov112D was “inactive” each time.

Consider `O=S(=O)(c1ccc(Cl)cc1)N1CCN(c2ccnc3cc(Cl)ccc23)CC1`, for which the Potency result in the experiment on OV90, with PA-1, in the experiment on SKOV3, in the experiment on Tov-21-G and in the experiment on Tov112D was “inactive” throughout.

Regarding `COC1C=C(C)C(O)(CO)C2(C)CCCC(C)(C)C12` (stereo not given), the Potency result in the experiment on OV90, with PA-1, in the experiment on SKOV3, in the experiment with Tov-21-G and with Tov112D was “inactive” throughout.

For `CCNC(=O)N1CCCN(c2ccc(C(=O)NCCc3ccc(Cl)cc3Cl)cc2NC(=O)c2cccc(Cl)c2)CC1`, the Potency entry in the experiment on OV90, with PA-1, in the experiment on Tov-21-G and in the experiment on Tov112D was “inactive” throughout. Further, in the experiment on SKOV3, the Potency was 1000 nM (active).

On to `Cc1cc(C)nc(SCC(=O)Nc2ncc(Cc3cccc4ccccc34)s2)n1`, for which the Potency entry with OV90, with PA-1, in the experiment on SKOV3, in the experiment with Tov-21-G and with Tov112D was “inactive” throughout.

In the case of `COCCCNC(=O)c1ccc(Cn2c(=O)c3ccccc3n(Cc3ccc(C(C)C)cc3)c2=O)cc1`, the Potency entry in the experiment on OV90, in the experiment with PA-1, in the experiment on SKOV3, with Tov-21-G and in the experiment with Tov112D was “inactive” throughout.

Turning to `O=C(NCCCc1ccccc1)C1CCC(CNS(=O)(=O)c2cccc3nsnc23)CC1` (stereo not given), the Potency result in the experiment on OV90, with PA-1, with SKOV3, in the experiment on Tov-21-G and with Tov112D was “inactive” in each case.

Regarding `C[C@@H]1CC[C@]2(C(=O)O)CC[C@]3(C)C(=CCC4[C@@]5(C)CC[C@H](O)[C@](C)(C(=O)O)C5CC[C@]43C)C2[C@]1(C)O` (stereo not given in full), the Potency entry in the experiment on OV90, with PA-1, in the experiment with SKOV3, with Tov-21-G and in the experiment with Tov112D was “inactive” in each case.

Take `CC/C(C)=C/C(=O)OC1C(OC2(C)CCC3C(C4C(C)CCC42)C3(C)C)OC(C)C(O)C1O` (stereo not given): the Potency result in the experiment with OV90, in the experiment with PA-1, with SKOV3, in the experiment on Tov-21-G and in the experiment on Tov112D was “inactive” in each case.

With `NS(=O)(=O)c1ccc(N2CCN(CC[C@@H]3OCCc4ccccc43)CC2)cc1`, the Potency entry in the experiment on OV90, in the experiment on PA-1, in the experiment with SKOV3, with Tov-21-G and in the experiment with Tov112D was “inactive” in each case.

`COc1c(F)cccc1C(=O)N1C[C@@H](C)CC[C@H]1CNc1ccc(Br)cn1`: the Potency entry in the experiment with OV90, in the experiment with PA-1, with SKOV3, in the experiment with Tov-21-G and with Tov112D was “inactive” each time.

Consider `CC(=O)O[C@]1(C(C)=O)CC[C@H]2[C@@H]3CCC4=CC(=O)CCC4=C3[C@@H](c3ccc(N(C)C)cc3)C[C@@]21C`, for which the Potency result in the experiment with OV90, in the experiment with PA-1, in the experiment with SKOV3, in the experiment on Tov-21-G and in the experiment on Tov112D was “inactive” each time.

For the molecule `Cc1cnn(-c2ccccc2)c1NC(=O)COCc1ccccc1`, the Potency result with OV90, in the experiment on PA-1, in the experiment on SKOV3, with Tov-21-G and in the experiment on Tov112D was “inactive” throughout.

In the case of `CC(=O)c1ccc2c(c1)[C@H](NC(=O)c1ccc(F)c(Cl)c1)[C@H](O)C(C)(C)O2`, the Potency entry in the experiment with OV90, in the experiment with PA-1, in the experiment with SKOV3, in the experiment with Tov-21-G and in the experiment on Tov112D was “inactive” in each case.

With `Cc1ccc(C)c(NS(=O)(=O)c2cc(C(=O)Nc3ccccc3-c3ccccc3)ccc2C)c1`, the Potency entry in the experiment with OV90, in the experiment on PA-1, in the experiment on SKOV3, with Tov-21-G and in the experiment with Tov112D was “inactive” each time.

`CCCC(=O)C1(c2ccccc2)CCN(C(=O)[C@@H](Cc2ccc(OC)cc2)NC(=O)[C@@H](N)Cc2cncn2C)CC1`: the Potency entry in the experiment with OV90, in the experiment with PA-1, with SKOV3, in the experiment on Tov-21-G and in the experiment with Tov112D was “inactive” throughout.

For `O=C(Nc1ccn(Cc2ccc(O)cc2C(F)(F)F)n1)c1c(F)cccc1F`, the Potency entry in the experiment with OV90, in the experiment on PA-1, with SKOV3, in the experiment on Tov-21-G and in the experiment on Tov112D was “inactive” each time.

For the molecule `CC1(C)OC[C@H](NC(=O)Nc2ccc(Br)cc2Br)[C@H](c2ccccc2)O1`, the Potency entry in the experiment with OV90, with PA-1, with SKOV3, in the experiment with Tov-21-G and in the experiment on Tov112D was “inactive” throughout.

Turning to `O=S(=O)(Nc1cc(Cl)c(Oc2cnc3ccccc3c2)c(Cl)c1)c1ccc(Cl)cc1Cl`, the Potency result with OV90, with PA-1, in the experiment on SKOV3, in the experiment on Tov-21-G and in the experiment with Tov112D was “inactive” each time.

Consider `CC(C)(C)c1ccc(C(=O)Nc2cc(Cl)c(Br)cc2C(=O)O)cc1`, for which the Potency result with OV90, in the experiment on PA-1, with SKOV3, with Tov-21-G and in the experiment on Tov112D was “inactive” each time.

For the molecule `C=CCc1ccc(OC(C)Cc2ccc(OC)c(OC)c2)c(OC)c1` (stereo not given), the Potency entry in the experiment with OV90, in the experiment with PA-1, in the experiment on SKOV3, with Tov-21-G and in the experiment with Tov112D was “inactive” each time.
